Compound activity (PubChem)
Shown are actives, neighbours in structure and some others; about 3.8% of the full set was active somewhere.
Sfp inh: Sfp phosphopantetheinyl transferase inhibition | Q9F4F7 | Biochemical Sfp PPTase activity, qHTS | Potency, µM, inactives show largest response in the series, negative = inhibition, actives largely listed as inhibitors | 310,000 tested, 3.5% active | AID 1490;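 further: the enzyme is Sfp with the accession as filed and its product quenches rhodamine fluorescence; 0% = enzyme reaction without inhibitor and -100% = no enzyme wells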
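Fluorescence-quenching assay: 15 nM Sfp-PPTase preincubated 15 min at room temperature with compound, then 5 uM rhodamine-CoA and 12.5 uM BHQ-2-labelled YbbR peptide added. Fluorescence (ex 525/em 598 nm) read at start and after 30 min; difference gives rate.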
VDR inhibitor: vitamin D3 receptor (human) inhibition | VDR-SRC2-3 peptide fluorescence polarization, 2 h | 400,000 tested, 0.93% active | AID 504847 | P11473 | Potency, µM, without a hit: max response, negative = inhibition, usual class: inhibitors
Target sequence (P11473 whole entry, looked up): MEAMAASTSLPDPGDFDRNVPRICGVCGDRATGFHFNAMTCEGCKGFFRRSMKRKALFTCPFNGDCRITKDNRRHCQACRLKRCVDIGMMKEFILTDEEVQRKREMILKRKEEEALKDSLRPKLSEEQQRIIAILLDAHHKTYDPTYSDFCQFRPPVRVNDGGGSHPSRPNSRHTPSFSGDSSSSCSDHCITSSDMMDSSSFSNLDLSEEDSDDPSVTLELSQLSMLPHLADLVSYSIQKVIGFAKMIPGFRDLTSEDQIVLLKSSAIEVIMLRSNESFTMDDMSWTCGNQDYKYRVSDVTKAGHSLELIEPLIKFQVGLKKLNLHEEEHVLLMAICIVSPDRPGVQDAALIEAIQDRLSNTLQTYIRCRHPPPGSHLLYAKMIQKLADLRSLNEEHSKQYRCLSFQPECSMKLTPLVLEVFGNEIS
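After 23 nl compound addition and a short centrifugation, plates sat for 2 hours at ambient temperature; polarization of fluorescence then indicated loss of VDR binding to peptide SRC2-3.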
TrxR1 substrate: is turned over as a substrate by rat TrxR1; O89049; purified TrxR1 substrate turnover, NADPH consumption readout; Potency, µM (top dose mostly 114 µM), for the others: at the highest dose activity change, negative = substrate turnover; 390,000 tested, 0.01% active; further: nearly all actives have a fitted effect of over 50% in size
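Rat TrxR1, dispensed at 90 nM, was prereduced with 400 uM NADPH (final) for 5 min at ~22 deg C, then incubated with compound 15 min before 400 uM selenite. A first-read NADPH fluorescence drop versus no-compound background flagged substrates.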
rTrxR1 inhibitor: rat TrxR1 inhibition; O89049; recombinant rTrxR1, NADPH fluorescence consumption, selenite substrate; Potency, µM (highest dose often 114 µM), for inactives: at the highest dose activity change, negative = inhibition, usual class: inhibitors; 390,000 tested, 1% active; AID 588453; further: nearly all actives have a fitted effect of over 65% in size
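Rat TrxR1 (90 nM in the dispensed reagent) was pre-reduced with 400 uM NADPH for 5 min at room temperature, then incubated with compound for 15 min. After 400 uM selenite was added, NADPH fluorescence (Ex 340/Em 450 nm) was followed for 8 min.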
KAT2A inh: inhibitors of human GCN5L2 histone acetyltransferase; 390,000 tested, 0.21% active; GCN5L2 HAT assay, ThioGlo1 CoA-SH fluorescence; Q92830; AID 504327; Potency, µM (top dose mostly 58.9 µM), inactives show at the top dose activity change, negative = inhibition, actives largely listed as inhibitors
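Free CoA generated was detected with ThioGlo1 (50uM) fluorescence at Ex340nm/Em540nm, read immediately and after 20 min at room temperature. Enzyme, 20 nM in HEPES pH 7.5 buffer, saw compounds 15 min before adding 75uM H3(1-25) peptide and 70uM acetyl-CoA.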
GLS inh: glutaminase GLS (human) inhibition; 410,000 tested, 0.21% active; GLS enzymatic activity, qHTS titration; Potency, µM (titrated, usually from 45.5 µM), for inactives: at the top dose activity change, negative = inhibition, usual class: inhibitors; AID 624170; O94925
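hKGA in 45 mM KH2PO4 (pH 8.2), 0.02% Tween-20 with compound, then 1mM L-Glutamine (stock as added) plus glutamate oxidase/HRP/Amplex red coupling mix. Fluorescence read initially and after 30 min at RT; signal change reflects glutamate formation.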
An asterisk follows results filed as active; ? = inconclusive; . = no result shown; [ ] = remark or other dose. The call rests on the fitted dose curve; in most records, active means well fitted curve in the direction sought with a large enough effect; inconclusive means small, poorly fitted or top-dose-only effect, or another doubt; inactive means no such curve, though single readings can be large; an effect the other way counts as inactive or inconclusive. Unless noted, on the % scale 0 is the no-effect control and ±100 the full control effect; potency means the concentration at half of the fitted maximal effect.

SMILES	Sfp inh	VDR inhibitor	TrxR1 substrate	rTrxR1 inhibitor	KAT2A inh	GLS inh
Cc1cc(C)c2oc(-c3ccc(C)c(NC(=O)/C=C/c4ccco4)c3)nc2c1	.	?	13.1%[11.4 µM]	3.16µM*	-20.7%	4.7%
O=C(O)CNC(=O)c1cccc(C(F)(F)F)c1	4.0%	10.6%	-3.5%	-2.0%	-13.1%	2.1%
COc1ccc(OC)c(/C=N/c2oc(-c3ccco3)c(-c3ccco3)c2C#N)c1	25.1µM*	-5.3%	-0.6%[57.1 µM]	?	-21.6%	-2.6%
CC(=O)O[C@@]12CO[C@@H]1C[C@H](O)[C@@]1(C)C(=O)[C@H](O)C3=C(C)[C@@H](OC(=O)[C@H](O)[C@@H](NC(=O)OC(C)(C)C)c4ccccc4)C[C@](O)([C@@H](OC(=O)c4ccccc4)[C@H]21)C3(C)C	8.91µM*	.	.	.	-4.3%	.
COc1ccc(C(=O)OCc2cc(=O)oc3c(C)c(C)ccc23)cc1S(=O)(=O)N1CCOCC1	.	.	.	.	.	-1.3%
Cc1c(N=NC2=C(O)CC(C)(C)CC2=O)c(=O)n(-c2ccccc2)n1C	39.8µM*	?	-7.5%	-29.9%	-5.7%	25.0%
Cc1sc2nc(CSc3ccccc3)nc(NCCN(C)C)c2c1C	-12.7%	-0.6%	-2.7%	-2.5%	-5.7%	13.2%
O=C(Cc1cccc(NC(=O)C2CCN(C(=O)C3CCCC3)CC2)c1)Nc1cccc(C(=O)N2CCCC2)c1	.	-21.8%	3.7%	8.9%	-7.2%	0.4%
COc1ccccc1-c1n[nH]c(=S)n1N	44.7µM*	-11.6%	4.1%[57.1 µM]	-1.1%[57.1 µM]	-0.6%	1.4%
COc1ccc(OC)c(C(=O)CN2CCN(S(=O)(=O)c3ccc(Br)cc3)CC2)c1	?	-9.8%	1.7%[57.1 µM]	-23.8%[57.1 µM]	-21.0%	6.8%
Cc1ccc(C2=NN(C(=O)c3ccccc3F)C(c3ccccc3F)C2)cc1 (stereo not drawn)	50.1µM*	-25.2%	-13.5%	13.1%[57.1 µM]	-11.8%	-4.4%
O=C(Nc1cccc(C(=O)Nc2ccccc2F)c1)c1ccccc1	18.3%	16.6%	3.7%	10.5%	-6.7%	-12.0%
NS(=O)(=O)c1ccc(NC(=S)NCCc2ccccc2)cc1	7.94µM*	-19.4%	-7.4%	-32.3%	-0.9%	-25.2%
COc1ccc2nc(-c3cccc(N)c3)[nH]c2c1	-20.8%	-3.9%	73.5%[57.1 µM]	28.6%[57.1 µM]	-18.3%	9.0%
O=C(Oc1ccc(Br)cc1C(=S)N1CCOCC1)c1ccc(F)cc1	31.6µM*	79.4µM*	-0.1%	18.4%	?	10.4%
O=C(Nc1nnc2n1CCS2)c1ccc(Br)o1	56.2µM*	-5.9%	-2.1%	13.2%	-5.4%	-13.9%
CCOc1ccc(N=C2NN=C(c3cc(C)n(CC4CCCO4)c3C)CS2)cc1 (stereo not drawn)	56.2µM*	-3.6%	8.1%[57.1 µM]	16.7%[57.1 µM]	0.9%	?
COc1ccc(-c2coc3cc(O)ccc3c2=O)c(OC)c1O	10.2%	-1.9%	.	.	-11.7%	.
O=C1OCCN1/N=C\c1ccc([N+](=O)[O-])o1	6.3%	-9.6%	.	.	-1.8%[21.4 µM]	.
CSc1ccc(C(=S)N2CCN(C)CC2)cc1	6.31µM*	-53.7%	5.1%	18.0%	-1.7%	17.6%
O=C(Nc1sc2c(c1C(=O)O)CCCC2)c1ccccc1Cl	22.8%	1.8%	1.5%	15.5%	-6.3%	11.1%
COc1cc(NS(=O)(=O)c2ccc(NC(=O)c3ccc(F)cc3)cc2)ncn1	0.6%	-6.6%	-4.2%	6.5%	-4.4%	2.1%
COC(=S)N/C(=N\S(=O)(=O)c1ccc(Cl)cc1)c1ccccc1	22.4µM*	89.1µM*	-5.7%	-16.3%	-8.1%	-10.8%
CCc1cccc(C)c1NC(=O)CSc1nnc(Cc2csc(C)n2)o1	.	-10.1%	3.5%	24.0%	-5.4%	-12.2%
O=C(NC1CCCC1)C(c1ccccn1)N(C(=O)c1csnn1)c1ccccc1Cl (stereo not drawn)	-7.3%	-7.9%	1.8%[57.1 µM]	5.2%[57.1 µM]	-18.5%	11.9%
SMILES	Sfp inh	VDR inhibitor	TrxR1 substrate	rTrxR1 inhibitor	KAT2A inh	GLS inh
CCCn1cnc2c(=S)nc(N)[nH]c21	39.8µM*	0.4%	-3.8%	-33.1%	-4.5%	-27.8%
O=C1C2ON(c3ccccc3)C(c3cccnc3)C2C(=O)N1c1ccc(Cl)c(Cl)c1 (stereo not drawn)	-8.4%	2.2%	-6.0%	-7.4%	1.7%	0.2%
Cc1onc(-c2ccccc2Cl)c1C(=O)Nc1sc2c(c1C#N)CCC2	17.8µM*	-11.0%	-1.7%	-4.0%	-6.1%	.
COc1cccc(CN(C)C(=O)c2cc(-c3ccc(F)cc3)nc3ccccc23)c1	22.4µM*	-20.8%	-3.5%	-3.8%	?	1.4%
CCCCCCCC/C=C\CCCCCCCC(=O)NCCCC(=O)O	22.4%	-8.1%	.	.	.	.
CCOC(=O)c1c(CSc2ccc(C)cc2)n(C)c2cc(Br)c(O)c(CN(C)C)c12	56.2µM*	-27.5%	-5.9%	11.6%	-5.1%	-15.4%
O=c1oc2ccccc2cc1-c1nc2c(s1)CCc1ccccc1-2	7.94µM*	-11.1%	-1.0%	-34.7%	-21.0%	1.6%
O=C(CCc1ccc(S(=O)(=O)N2CCOCC2)cc1)N/N=C/c1ccc(F)cc1F	26.9%	-6.6%	-14.7%[57.1 µM]	35.9%[57.1 µM]	-3.3%	-10.7%
CCCC(=O)Oc1c(Sc2ccc(C)cc2)c(C)nn1-c1ccccc1	.	17.8µM*	-5.6%[2.29 µM]	35.4%	-7.0%	9.4%
Cc1ccc(S(=O)(=O)CNC(=S)c2cccc(C)c2)cc1	3.4%	3.8%	4.7%	?	-2.4%	-1.5%
N=C(N)S/C=C\C(=O)O	7.94µM*	28.2µM*	.	.	?	.
C=CCSc1nc2sc(C)c(C)c2c(=O)n1CC=C	50.1µM*	0.7%	-9.3%	?	-7.3%	-10.7%
CC(=O)O[C@H]1C[C@@]2(O)[C@@H](OC(=O)c3ccccc3)C3[C@@](C)([C@@H](O)C[C@H]4OC[C@@]34OC(C)=O)[C@@H](O)[C@H](OC(C)=O)C(=C1C)C2(C)C (stereo partly drawn)	22.2%	-2.3%	-1.4%	10.9%	?	0.4%
Cc1ccc(C(=O)N2NC(c3ccccc3F)C3C(=O)N(c4cccc(C)c4)C(=O)C32)cc1 (stereo not drawn)	10.8%	-20.8%	-5.0%	18.9%	-5.0%	11.0%
CC(C)(C)c1ccc(C(=O)N2CCC2(C)C(=O)NS(=O)(=O)c2ccc(C#N)cc2)cc1 (stereo not drawn)	.	.	.	.	.	2.9%
CCOc1ccc(NC(=S)c2ccc3ccccc3n2)cc1	?	10.8%	-0.2%	27.2%	-14.7%	-0.6%
O=C(NNC(=O)c1cc(O)c(O)c(O)c1)NC1CCCCC1	10µM*	-3.0%	18.3%[57.1 µM]	14.6%[57.1 µM]	-9.5%	10.9%
O=C(c1ccccc1)n1nnc2ccccc21	?	-8.9%	-2.3%	5.01µM*	.	?
